Only some compounds are listed: those with a hit (about 4% of all), similar ones and a draw of the others.
TIM10 inh = growth inhibitors of TIM10 yeast strain; S. cerevisiae TIM10 strain growth, BacTiter-Glo luminescence, 24 h; inhibition, % at 10 µM; 330,000 tested, 1.4% active; AID 463195;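 active means inhibition of 40% or more at the single tested concentration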;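 further: wild-type TIM10 isogenic control strain grown at permissive 25 °C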
NLRP3 yeast inh = blocks the NALP3 inflammasome reconstituted in yeast | inhibition, % at 10 µM | Yeast reconstituted NLRP3/ASC/caspase-1, beta-gal luminescence, 24 h | 330,000 tested, 0.39% active;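 active means inhibition of 50% or more; inactive means inhibition below 50%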;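 further: plate controls were induced DMSO wells for no effect and uninduced yeast grown without galactose for full effect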
NALP1 inh = NALP1 inhibition; S. cerevisiae NALP1/ASC/caspase-1 growth, X-gal OD620, 72 h; inhibition, % at 10 µM; 280,000 tested, 0.61% active; AID 2071; in the data active means inhibition mostly above about 24%, no sharp cut-off; inactive means mostly below about 32%
tim23-1 inh = inhibits growth of tim23-1 mutant yeast. 330,000 tested, 1.3% active. S. cerevisiae tim23-1 growth, BacTiter-Glo luminescence, 24 h. inhibition, % at 20 µM. AID 463212;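 active means growth inhibition of the mutant yeast at or above 50%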;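 further: temperature-sensitive mutant grown at 25 °C; plate controls were DMSO-treated mutant yeast for no effect and medium wells lacking yeast for full effect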
tim10-1 inh = inhibits growth of tim10-1 mutant yeast. AID 463190. inhibition, % at 20 µM. 330,000 tested, 2.2% active. S. cerevisiae tim10-1 ts strain growth, BacTiter-Glo, 24 h;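 active means inhibition of at least 40%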;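 further: mutant grown at 25 °C; 0% = DMSO wells with yeast and 100% = wells holding no yeast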
tim10-1 confirm = tim10-1 yeast growth inhibition, confirmed; inhibition, % at 20 µM; 7,400 tested, 56% active; S. cerevisiae tim10-1 ts strain growth, BacTiter-Glo, 24 h; shares compounds with tim10-1 inh;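 active means inhibition of yeast growth at or above a set limit in either of two repeat tests at 20 µM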;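 further: tim10-1 mutant grown at permissive 25 °C to find synthetic lethal compounds; 0% = DMSO yeast wells and 100% = medium wells without yeast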
TIM10 conf = TIM10 yeast growth inhibition, confirmed | 4,600 tested, 63% active | inhibition, % at 10 µM | S. cerevisiae tim10 strain growth, BacTiter-Glo luminescence, 24 h | shares compounds with TIM10 inh | AID 463215;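 active means inhibition of yeast growth at or above a set limit in either of two replicates at 10 µM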;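 further: this counterscreen used the strain with wild-type TIM10; 0% = yeast with DMSO and 100% = medium wells lacking yeast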
* hit, by the source's call.

For N#C/C(=C/c1ccc2c(c1)OCO2)C(=O)NCCc1c[nH]c2ccccc12 the results were TIM10 inh 63*, NLRP3 yeast inh 24, NALP1 inh 25, tim23-1 inh 47, tim10-1 inh 63*, tim10-1 confirm 58* and TIM10 conf 56*.
For CCCCOC(=O)/C(=C\c1ccc([N+](=O)[O-])o1)NC(=O)c1ccccc1 the results were TIM10 inh 45*, NLRP3 yeast inh 4, NALP1 inh 42, tim23-1 inh 25, tim10-1 inh 40*, tim10-1 confirm 40* and TIM10 conf 18.
CCc1ccccc1NC(=O)C1CCCN(S(=O)(=O)c2ccc3c(c2)CC(C)N3C(C)=O)C1 (stereo not given) was read as TIM10 inh 8, NLRP3 yeast inh 19, NALP1 inh 28, tim23-1 inh 23 and tim10-1 inh 10.
`CC(=O)Nc1ccc(S(=O)(=O)N2CCN(C(=O)c3ncoc3-c3ccc(F)cc3)CC2)cc1` gave TIM10 inh -16, NLRP3 yeast inh 7, NALP1 inh 16, tim23-1 inh -3 and tim10-1 inh -2.
For COc1ccc(C(=S)N2CCNCC2)cc1 the results were TIM10 inh 11, NLRP3 yeast inh 16, NALP1 inh 16, tim23-1 inh 3 and tim10-1 inh -4.
Screening FC(F)Sc1ccc(NC(=S)NCC2CCCCC2)cc1 returned TIM10 inh 69*, NLRP3 yeast inh 27, NALP1 inh -24, tim23-1 inh 48, tim10-1 inh 71*, tim10-1 confirm 60* and TIM10 conf 60*.
COc1cc(OC)cc(OC(=O)C2CCN(C(=O)c3ccc(F)cc3)CC2)c1 was read as TIM10 inh -1, NLRP3 yeast inh 13, tim23-1 inh 4 and tim10-1 inh 10.
For O=C(O)c1cccc(N/N=C/c2cn(-c3ccccc3)nc2-c2cccs2)c1 the results were TIM10 inh 61*, NLRP3 yeast inh 36, NALP1 inh -21, tim23-1 inh 10, tim10-1 inh 47*, tim10-1 confirm 59* and TIM10 conf 65*.
Screening C=CCNC(=O)/C(C#N)=C/c1ccc(C(=O)O)cc1 returned TIM10 inh -2, NLRP3 yeast inh 2, NALP1 inh 6, tim23-1 inh 12 and tim10-1 inh 5.
Screening COc1ccc(S(=O)(=O)/N=C2\C=C(Nc3ccc(O)cc3)C(=O)c3ccccc32)cc1 returned TIM10 inh 52*, NLRP3 yeast inh 30, NALP1 inh 2, tim23-1 inh 41, tim10-1 inh 67*, tim10-1 confirm 62* and TIM10 conf 81*.
Screening CC(=O)OCC(=O)c1c[nH]c2ccccc12 returned TIM10 inh -9, NLRP3 yeast inh 4, NALP1 inh 9, tim23-1 inh -15 and tim10-1 inh -34.
`O=C(NC1CCCCC1)C(c1cccnc1)N(C(=O)CCl)c1ccc(F)cc1` (stereo not given) gave NALP1 inh 8.
Screening Cc1ccc(N2CC(C(=O)N3CCCc4ccccc43)CC2=O)cc1 (stereo not given) returned TIM10 inh 15, NLRP3 yeast inh 0, NALP1 inh 9, tim23-1 inh 29 and tim10-1 inh 29.
`CCC(C)NC(=O)Nc1ccc(Br)cc1` (stereo not given) gave TIM10 inh -9, NLRP3 yeast inh 33, NALP1 inh 4, tim23-1 inh 25 and tim10-1 inh 17.
Cc1cc(C)nc(N/N=C/c2ccco2)n1 was read as TIM10 inh 5, NLRP3 yeast inh 4, NALP1 inh 5, tim23-1 inh -1 and tim10-1 inh -4.
For Cc1ccc(N2C(=O)c3ccccc3C2=O)cc1 the results were TIM10 inh -7, NLRP3 yeast inh -3, tim23-1 inh 2 and tim10-1 inh 0.
O=C(NCc1ccco1)c1ccccc1Nc1ccc(F)cc1 was read as TIM10 inh 44*, NLRP3 yeast inh 17, NALP1 inh 6, tim23-1 inh 47, tim10-1 inh 52*, tim10-1 confirm 47* and TIM10 conf 36*.
For Cc1cccc(C(=O)NCC(c2cccs2)N2CCOCC2)c1 (stereo not given) the results were TIM10 inh 11, NLRP3 yeast inh 9, tim23-1 inh 10 and tim10-1 inh 16.
`Cc1c(NC(=O)Cc2ccccc2)cccc1C(=O)NN1C(=O)c2ccccc2C1=O` gave TIM10 inh 5, NLRP3 yeast inh 10, NALP1 inh 34, tim23-1 inh -2 and tim10-1 inh 8.
Cc1cc(C)c2nc(N(CCCN(C)C)C(=O)c3ccc(S(=O)(=O)N4CC(C)OC(C)C4)cc3)sc2c1 (stereo not given) was read as TIM10 inh 16, NLRP3 yeast inh 19, tim23-1 inh 14 and tim10-1 inh 23.
For C=CCc1cccc(/C=N/NC(=O)CNc2ccccc2OC)c1O the results were TIM10 inh 97*, NLRP3 yeast inh 4, NALP1 inh 0, tim23-1 inh 25, tim10-1 inh 47*, tim10-1 confirm 30 and TIM10 conf 47*.
Screening COc1ccc(CNCc2cc3c(C(C)(C)C)nn(-c4ccccc4)c3[nH]c2=O)cc1 returned TIM10 inh 16, NLRP3 yeast inh 14, NALP1 inh 2, tim23-1 inh 18 and tim10-1 inh 27.
CCCn1c(NCc2c[nH]c3ccccc23)nc2ccccc21 was read as TIM10 inh -18, NLRP3 yeast inh 3, NALP1 inh 2, tim23-1 inh 13 and tim10-1 inh 15.
Cc1cc(-c2nnc(-c3ccccc3)c(-c3ccccc3)n2)c(C)o1 was read as TIM10 inh 52*, NLRP3 yeast inh -3, NALP1 inh -1, tim23-1 inh 49, tim10-1 inh 48*, tim10-1 confirm 46* and TIM10 conf 30.
`CC(C)(C)C(=O)Nc1ccc(-c2nc3ccccc3c(=O)o2)cc1` gave TIM10 inh 30, NLRP3 yeast inh -2, NALP1 inh -11, tim23-1 inh 10 and tim10-1 inh 28.
For N#CC1(C#N)CC(C=O)=C(N)C1(C#N)CC(=O)C12CC3CC(CC(C3)C1)C2 (stereo not given) the results were TIM10 inh 48*, NLRP3 yeast inh -8, NALP1 inh 60, tim23-1 inh 48, tim10-1 inh 40*, tim10-1 confirm 48* and TIM10 conf 40*.
For O=C(NCCC1CCCCN1S(=O)(=O)c1ccc(F)cc1)C(=O)NCc1cccnc1 (stereo not given) the results were TIM10 inh -1, NLRP3 yeast inh 1, tim23-1 inh -8 and tim10-1 inh -15.
Oc1ccc(Cl)cc1-c1cc(-c2cccc(Br)c2)n[nH]1 was read as TIM10 inh 53*, NLRP3 yeast inh 2, NALP1 inh 10, tim23-1 inh 49, tim10-1 inh 48*, tim10-1 confirm 37* and TIM10 conf 49*.
Screening COc1ccccc1N1CCN(C(=O)/C=C/c2c(Cl)nc3ccccn23)CC1 returned TIM10 inh 42*, NLRP3 yeast inh 30, NALP1 inh 24, tim23-1 inh 44, tim10-1 inh 59*, tim10-1 confirm 51* and TIM10 conf 36*.

Source: PubChem (Sanford-Burnham Center for Chemical Genomics)
